Measured values published in PubChem BioAssay (NCATS).
Results filed as inconclusive are left out. Unmarked numbers belong to inactive results. Activity calls are given as the source filed them. Calls come from the whole dose curve; as a rule, active = well fitted inhibition curve with a large enough effect; inconclusive = small, poorly fitted or top-dose-only effect, or effect the other way; inactive = flat fitted curve, though single readings scatter.

The compounds below were run against ATP-dependent 6-phosphofructokinase (Trypanosoma brucei brucei) (UniProt O15648) (assay: qHTS Assay to Find Inhibitors of T. brucei phosphofructokinase: hit validation (AID 492961;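 for activity change, negative = inhibition: luminescence reports ADP formed as PFK phosphorylates fructose-6-phosphate with ATP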)). Conditions: T. brucei PFK, ADP-Glo luminescence; series mostly up to 51.4 µM; activity change, negative = inhibition: at the top concentration.
Description: NIH Molecular Libraries Probe Production Network [MLPCN] NIH Chemical Genomics Center [NCGC] Grant: 1 R03 MH092153-01 PI Name: Malcolm Walkinshaw, University of Edinburgh NCGC Assay Overview: Various species of the protozoan family Trypanosomatidae are responsible for a range of serious human diseases in tropical and subtropical areas of the world. […] Many of the disorders caused by trypanosomatids are fatal if left untreated, but most currently used drugs are inefficient and toxic. […] Oxidative metabolism involving the mitochondrial tricarboxylic acid cycle and oxidative phosphorylation are repressed in these parasites, and recent RNA interference (RNAi) experiments have shown that even partial depletion of certain individual glycolytic enzymes can lead to the death of cultured parasites. One such glycolytic enzyme, phosphofructokinase (PFK), catalyzes the formation of fructose-1,6-bisphosphate (F1,6BP) and ADP from fructose-6-phosphate (F6P) and ATP, and in many metabolic circumstances makes an important contribution to the control of flux through the glycolytic pathway. As a specific glycolytic target, PFK is particularly attractive as it catalyzes the first irreversible step in glycolysis, and structural and kinetic studies have shown very substantial and essential differences from corresponding host enzymes, allowing for the discovery of parasite-selective inhibitors. The goal of this screen is to find small-molecule inhibitors of T. brucei PFK using a biochemical assay that measures PFK activity as a function of ADP production. A luminescence-based assay for T. brucei PFK activity has been developed which uses luciferase to detect production of ADP. Traditional luciferase-based nucleotide detection reagents rely on ATP production as a direct substrate for the luciferase reaction; however, PFK catalyzes the transfer of a phosphate from ATP to F6P, resulting in the net depletion of ATP. To directly measure the ADP product of the PFK reaction, we used the ADP-Glo detection kit (Promega), which utilizes two separate reactions to 1) deplete all remaining uncatalyzed ATP and 2) convert all remaining ADP to ATP, which is then detected through a traditional luciferase-coupled reaction. Compounds were screened as a concentration-titration series that ranged from 57 uM to 0.7 nM.
NCGC Assay Protocol Summary: Substrate buffer was dispensed into white, solid 1536-well plates at 3uL/well in 0.1M triethanolamine (TEA) buffer, pH 8.0, containing final concentrations of 5 mM MgCl2, 0.01% Tween20, 0.5 mM fructose-6-phosphate (F6P) and 0.1mM ATP. Then, 23 nL of compounds or DMSO were delivered to each well using a pin tool. One uL T. brucei PFK (0.1M TEA, 0.01% Tween20, 0.1% bovine serum albumin (BSA) and 1.25nM PFK, final concentrations) was then dispensed, and plates were incubated at room temperature for 45 min. The luminescent detection reagent, ADP-Glo (Promega), was then added in two steps: the first reagent, ADP-Glo (which converts remaining uncatalyzed ATP), was added at 2.5uL/well and incubated for ten minutes at room temperature, and the second component, Kinase Detection reagent (which converts ADP to ATP as a substrate for luciferase-based luminescence), was added immediately after at 5uL/well, followed by one final ten minute room temperature incubation. The plates were measured on a ViewLux plate reader for luminescent signal using a clear filter with a one second exposure. The %Activity was determined from the corrected luminescence values. As no specific T. brucei PFK inhibitors have been identified in the literature, 1x (1.25nM) and 0x PFK enzyme controls (untreated) were included to normalize %Activity of identified inhibitors; 0x enzyme values corresponded to 100%Activity (full inhibition), while 1x PFK enzyme values were used to normalize 0%Activity (no inhibition). Concentration-response curves were fitted to the signals arising from the resulting luminescence. […]
Potency is the fitted concentration of half-maximal effect.

ATP-dependent 6-phosphofructokinase (Trypanosoma brucei brucei), sequence (O15648 whole entry, looked up): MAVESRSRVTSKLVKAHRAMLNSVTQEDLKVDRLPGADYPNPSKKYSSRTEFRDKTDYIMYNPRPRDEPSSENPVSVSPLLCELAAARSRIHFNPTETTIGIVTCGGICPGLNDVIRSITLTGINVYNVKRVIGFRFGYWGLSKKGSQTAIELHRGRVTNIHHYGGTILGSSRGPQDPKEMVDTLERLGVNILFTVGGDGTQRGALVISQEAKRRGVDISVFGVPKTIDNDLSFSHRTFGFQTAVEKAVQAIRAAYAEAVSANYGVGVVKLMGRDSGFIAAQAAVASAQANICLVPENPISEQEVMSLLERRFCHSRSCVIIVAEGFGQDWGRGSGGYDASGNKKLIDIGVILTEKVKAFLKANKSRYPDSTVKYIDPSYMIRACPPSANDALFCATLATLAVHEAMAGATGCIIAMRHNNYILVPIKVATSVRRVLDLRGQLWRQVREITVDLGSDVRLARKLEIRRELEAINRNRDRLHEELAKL

SMILES	activity change, negative = inhibition	Potency
N#CN	-2.94%	
S=C(S)N1CCNCC1	-4.43%	
ClC=C(Cl)Cl	24.9%	
CCOC(=O)c1ccccc1C(=O)OCC	11.7%	
C/C(=C\c1csc(C)n1)[C@@H]1C[C@@H]2O[C@]2(C)CCC[C@H](C)[C@H](O)[C@@H](C)C(=O)C(C)(C)[C@@H](O)CC(=O)O1	-12.4%	
COC([CH2][Hg])CNC(=O)c1ccccc1OCC(=O)O (stereo not given)		7.08 µM (active)
C[C@H]1CCC[C@H](O)CCCCCc2cc(O)cc(O)c2C(=O)O1	-5.73%	
CC12NC(Cc3ccccc31)c1ccccc12 (stereo not given)	0%	
O=CC=O	-6.14%	
O=c1c2ccccc2[se]n1-c1ccccc1		11.2 µM (active)
CCON=O	0.956%	
CC(C)(C)c1cc(O)ccc1O	-17.4%	
c1cc2c(c(NC3=NCCN3)c1)CCCC2	-5.49%	
COC1=CC=C2[C@H]3Cc4ccc(OC)c5c4[C@@]2(CCN3C)[C@H]1O5	2.22% [at 24.3 µM]	
C[C@H]1CC[C@@H]2[C@@H](C)[C@H]3[C@H](C[C@H]4[C@@H]5CC=C6CC(O[C@@H]7O[C@H](CO)[C@H](O)[C@H](O[C@@H]8O[C@H](CO)[C@@H](O)[C@H](O)[C@H]8O)[C@H]7O[C@H]7O[C@@H](C)[C@H](O)[C@@H](O)[C@H]7O)CC[C@]6(C)[C@H]5CC[C@]34C)N2C1 (stereo not given in full)	5.38%	
[Cl-].[Cl-].[Hg+2]		8.91 µM (active)
CNC(=O)Oc1ccccc1C(=O)Nc1ccccc1	-7.17%	
Cc1sc2ccccc2c1CC1=NCCN1	0%	
CCCCCCCCCC(=O)O[C@H]1CC[C@H]2[C@@H]3CCC4=CC(=O)CC[C@]4(C)[C@H]3CC[C@]12C	9.44%	
O=[N+]([O-])c1cc(I)c(O)c(I)c1	-24.3%	

SMILES	activity change, negative = inhibition	Potency
CC(=O)OC1CN2CCC1CC2 (stereo not given)	0%	
O[C@H]1[C@H]2[C@H](O)CCCN2C[C@H]1O	-2.98%	
c1ccc2sc(SNC3CCCCC3)nc2c1	8.74%	
NCC(O)c1cccc(O)c1 (stereo not given)	0.246%	
[O]=[Cd]	0.328%	
O=C(NC(=O)c1c(F)cccc1F)Nc1ccc(Cl)c(Oc2ncc(C(F)(F)F)cc2Cl)c1	-3.06%	
CCCC(C)(COC(N)=O)COC(=O)NC1CC1 (stereo not given)	2.72%	
O=C(O)C(Cl)(Cl)Cl	-3.81%	
CCCCCl	5.98%	
COc1ccc(OC)c(C(O)C(C)N)c1 (stereo not given)	-9.21%	
C=CCN1CC[C@]23c4c5ccc(O)c4O[C@H]2[C@@H](O)C=C[C@H]3[C@H]1C5	-0.88%	
Clc1ccc(C2(Cn3cncn3)OCCO2)c(Cl)c1	-4.84%	
Clc1ccc(Cl)cc1	0.994%	
COc1ccc2c3c1O[C@H]1C(=O)CC[C@H]4[C@@H](C2)N(C)CC[C@]314	-8.88%	
C[C@@H](Cc1ccccc1)NCCC(c1ccccc1)c1ccccc1	4.19% [at 24.3 µM]	
O=C1CC[C@@]2(O)C3Cc4ccc(O)c5c4C2(CCN3CC2CC2)[C@H]1O5 (stereo not given in full)	-3.24%	
CCCC(C)C1(CC)C(=O)NC(=O)NC1=O (stereo not given)	9.7%	
CCCCNCC(O)c1ccc(O)cc1 (stereo not given)	-12%	
CC(N)Cc1ccc(O)cc1 (stereo not given)	4.65%	
CC(=O)O[C@H]1CC[C@H]2[C@@H]3CCC4=CC(=O)CCC4=C3C=C[C@]12C	-2.14%	
